Test in all cases: NCI-60 one-dose screen, 48 h (100 = growth as untreated, 0 = no growth, -100 = all killed)
What all share (settings): 10 µM unless noted

Experiment [1] deals with NCI-H23 lung.
Experiment [2] concerns NCI-H226 lung.
Experiment [3] concerns NCI-H322M lung.
Experiment [4] concerns HOP-62 NSCLC.
The test system of experiment [5] is HOP-92 NSCLC.
Experiment [6] deals with NCI-H522 lung.
The subject of experiment [7] is A549/ATCC NSCLC.
In experiment [8] the test system is 786-0 renal.
Experiment [9] concerns DU-145 prostate.
Experiment [10] concerns K-562 leukemia.
For experiment [11], the system named is MALME-3M melanoma.
Experiment [12] relates to MDA-MB-231 breast.
Experiment [13] concerns RXF 393 renal.
The test system of experiment [14] is SF-268 CNS.
Experiment [15] relates to SF-295 CNS.
The subject of experiment [16] is SF-539 CNS.
The subject of experiment [17] is UACC-257 melanoma.
Experiment [18] deals with M14 melanoma.
Experiment [19] has as its system COLO 205 colon.

About 83,000 compounds went through this panel and 20% of them were active in at least one assay; those are over-represented in the sample as a whole.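 In brief: 96-well plates, 48 h treatment, single concentration, percent growth endpoint.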 Values without a mark were called inactive. The source made the active and inactive calls. How the source made its calls: active means growth percent below 10; inactive means the rest.

Regarding `N#C/C(=C\c1ccc(Br)cc1)n1nnc2cc(Cl)c(Cl)cc21`, the growth in experiment [1] was 32.3%; in experiment [2], 36.3%; in experiment [3] it was 56.7%; in [4], 53.1%; in [5], 33.2%; in experiment [6], 6.95% (active). Also, the growth in experiment [7] is 67.4%; in experiment [8], 43.8%; in [9], 34%; in [10], 8.99% (active); in [11] it was 67.5%; in experiment [12] it was 33%. Further, the growth is -6.31% (active) in experiment [13]; 59.2% in experiment [14]; 65.8% in experiment [15]; 49.8% in experiment [16]; 52.4% in experiment [17]; 31.3% in experiment [18].

As for `CCCCCCCCCCCCCCCCCC1=NCCN1C(=O)OCCO`, the growth was 76.9% in experiment [1]; 78.5% in experiment [2]; 51.1% in experiment [3]; 52.6% in experiment [4]; 56.5% in [5]; 11.1% in experiment [6]. Moreover, the growth in experiment [7] is -72.4% (active); in [8] it was 87.2%; in experiment [19], -72.9% (active); in [9], -3.11% (active); in experiment [10] it was 1.39% (active); in [11] it was 94%. Besides, the growth in [12] was -25.6% (active); in experiment [13] it was 49.8%; in experiment [14], 31.4%; in experiment [15], 23.3%; in experiment [16] it was -25.7% (active); in experiment [17], 62.9%.

As to `COc1cc(CNC(=O)/C=C/C=C/c2ccc3c(c2)OCO3)ccc1OCc1cn(-c2ccc(Cl)c(Cl)c2)nn1`, the growth is -34.1% (active) in experiment [1]; 31.2% in [2]; 21.6% in [3]; -19.8% (active) in experiment [4]; -14.7% (active) in experiment [5]; 5.67% (active) in experiment [6]. Further, the growth was 2.23% (active) in experiment [7]; -40.6% (active) in experiment [8]; -32.3% (active) in experiment [9]; 5.49% (active) in experiment [10]; -54.7% (active) in experiment [11]; 5.5% (active) in [12]. In addition, the growth in [13] was -24% (active); in experiment [14] it was 18%; in experiment [15] it was -39% (active); in experiment [16] it was 74.4%; in [17], -17.4% (active); in experiment [18] it was -30.4% (active).

On to `Cn1ccc(Cc2cnc(N)s2)n1`, for which the growth in experiment [1] is 101%; in experiment [2] it was 98.8%; in experiment [3], 102%; in [4], 100%; in experiment [5], 98.1%; in experiment [6] it was 84.3%. In addition, the growth in [7] is 84.3%; in experiment [8], 101%; in experiment [19], 105%; in [9], 110%; in experiment [11] it was 100%; in experiment [12], 104%. Also, the growth in [13] is 107%; in experiment [14], 100%; in [15] it was 107%; in experiment [16], 99.5%; in experiment [17], 81.7%.

As to `Clc1ccc(/C=N\N=c2\scc(-c3ccc(Cl)cc3)n2/N=C/c2ccc(Cl)cc2)cc1`, the growth is 94.4% in experiment [1]; 111% in experiment [2]; 95.7% in [3]; 107% in [4]; 106% in [5]; 68.7% in experiment [6]. For the same compound, the growth in experiment [7] was 75.7%; in [8] it was 98.1%; in experiment [19], 113%; in experiment [9], 105%; in [11] it was 100%; in experiment [12], 101%. The growth is 108% in experiment [13]; 97.8% in [14]; 109% in experiment [15]; 96.1% in [16]; 77.9% in [17].

For the compound `Nc1c(C(=O)c2ccccc2)nnc2ncnn12`, the growth was 95.6% in experiment [1]; 94.5% in experiment [2]; 98.2% in [3]; 97% in experiment [4]; 95.2% in experiment [5]; 88.5% in [6]. Besides, the growth in experiment [7] is 95.2%; in experiment [8], 97.2%; in [19], 103%; in experiment [9] it was 106%; in experiment [10], 97.1%; in experiment [11], 107%. For the same compound, the growth in [12] was 93%; in experiment [13] it was 110%; in experiment [14], 102%; in experiment [15], 103%; in [16], 117%; in [17] it was 95.4%.

Turning to `N#Cc1c(N)nc2c(nnn2-c2cccc(C(F)(F)F)c2)c1N`, the growth in experiment [1] is 86.6%; in experiment [2], 92.4%; in [3], 89.8%; in [4], 80.5%; in [5] it was 77.6%; in experiment [6] it was 75.2%. Moreover, the growth in [7] is 78%; in experiment [8], 101%; in [19], 104%; in experiment [9], 99%; in experiment [11], 121%; in experiment [12], 78.3%. Also, the growth is 92.7% in experiment [13]; 91.9% in [14]; 95.6% in experiment [15]; 96.9% in [16]; 103% in experiment [17].

As to `O=S(=O)(Cc1ccccc1)c1nc2ccccc2s1`, the growth in [1] is 56.3%; in experiment [2], 82.9%; in experiment [3] it was 93.8%; in [4], 105%; in experiment [5], 33.7%; in experiment [6], 13.2%. Besides, the growth in experiment [7] is 98.4%; in experiment [8], 88.9%; in experiment [9], 86.7%; in experiment [10], 13.5%; in experiment [11], 73.6%; in experiment [12], 85.1%. The growth in [13] was 109%; in experiment [14], 79%; in experiment [15] it was 109%; in experiment [16] it was 92%; in experiment [17] it was 78.7%; in experiment [18], 18.3%.

As to `CCN(CC)CCNc1ccc(C)c2sc3cc(C)ccc3c(=O)c12`, the growth in experiment [1] is 72.3%; in experiment [2], 95.5%; in experiment [3], 68.8%; in [4], 62.9%; in experiment [5], 25.2%; in experiment [6] it was 44.2%. For the same compound, the growth was 56.2% in experiment [7]; 42.9% in experiment [8]; 67% in [9]; -19.6% (active) in experiment [10]; 72.5% in [11]; 19.4% in experiment [12]. The growth was 59.1% in experiment [13]; 59.1% in [14]; 72.9% in experiment [15]; 76.3% in experiment [16]; 65.5% in experiment [17]; -46.2% (active) in experiment [18].

(Values after PubChem BioAssay (NCI).)
